Among all 220,000 compounds or so, about 770 (0.35%) were called active. About 15% were inconclusive and are not listed. The entries come from a sample that favours actives as a whole. Values without a mark were called inactive. No stated cut-off is given here; in the data, active means binding response below about 49% or above about 150%; inconclusive means no clear call, values can overlap the other calls; inactive means in between.
Molecular target: Guanine nucleotide-binding protein G(o) subunit alpha (Homo sapiens) (UniProt P09471)
Sequence (P09471 whole entry, looked up): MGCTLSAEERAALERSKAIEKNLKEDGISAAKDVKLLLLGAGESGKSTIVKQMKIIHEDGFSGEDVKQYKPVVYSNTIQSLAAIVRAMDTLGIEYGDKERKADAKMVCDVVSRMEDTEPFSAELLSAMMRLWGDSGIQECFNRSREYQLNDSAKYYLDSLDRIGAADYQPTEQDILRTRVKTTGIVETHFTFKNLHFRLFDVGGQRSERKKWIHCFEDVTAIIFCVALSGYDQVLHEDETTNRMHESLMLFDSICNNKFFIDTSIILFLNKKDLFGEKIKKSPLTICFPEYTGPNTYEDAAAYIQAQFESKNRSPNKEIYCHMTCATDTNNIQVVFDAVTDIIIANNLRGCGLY
Test: compounds changing RGS7 association with Galphao – biochemical, multiplexed bead flow cytometry, primary screen (AID 1439);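 further: fluorescent Galphao held in activated GDP-AlF4 state binding bead-coupled RGS7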
Conditions: at 10 µM, actives lie on both sides

SMILES	binding response (% of control)
CCOC(=O)c1oc2c(CN3CCN(C)CC3)c(O)ccc2c(=O)c1-c1ccc(Br)cc1	318% (active)
S=C1Nc2cc(Cl)ccc2Sc2ccccc21	100%
FC(F)(F)c1cccc(Cc2noc(CN3CCC(N4CCCCC4)CC3)n2)c1	104%
O=C(NC1CC1)c1ccc2c(c1)NC(=O)c1ccccc1S2	191% (active)
CC1CC(C)CN(CCC(=O)Nc2ccc3c(c2)CCC3)C1 (stereo not given)	104%
COC(=O)c1ccccc1OCC(=O)N1CCN(c2ccc(Cl)cc2)CC1	290% (active)
CCc1nnc(NS(=O)(=O)c2ccc(NC(=S)NC(=O)c3cccs3)cc2)s1	96.9%
CN1CCNC(=O)C1CC(=O)NCCC1=CCCCC1 (stereo not given)	96.7%
O=C(CN1CCN(c2ccc(Cl)cc2)CC1)N1CCCC1	102%
Cn1c(=NC(=O)c2ccco2)sc2cccc(F)c21	103%
CCN(CC)CCOC(=O)c1ccc(NC(=O)CNC(=O)c2ccccc2)cc1	98.5%
COc1cccc(-n2nc(C(=O)N3CCN(Cc4ccccc4)CC3)c3ccccc3c2=O)c1	98.7%
Cc1nc2cc(NC(=O)NC3CC3)ccc2n1C	99%
O=C(CN1CCCCCC1)N1c2ccccc2Sc2ccc(C(F)(F)F)cc21	89.4%
O=C(OCC(=O)N1CCOCC1)c1ccc(N2CCOCC2)c([N+](=O)[O-])c1	102%
CCOc1ccc(CN2CCN(Cc3ccc(C)o3)CC2CCO)cc1 (stereo not given)	98.7%
O=C(Nc1ccccc1Cl)c1ccccc1S(=O)(=O)c1ccccc1[N+](=O)[O-]	90.2%
COc1ccc(CC(=O)n2nc(-c3cccnc3)nc2N)cc1	97.3%
CCC(=O)OCCNc1nc(-c2ccccc2)nc2ccccc12	110%
O=C(O)c1ccccc1-c1ccccc1C(=O)NCc1cccnc1	104%
O=C(NCCCN1CCOCC1)c1ccc([N+](=O)[O-])cc1[N+](=O)[O-]	101%
CCCC(=O)n1nc(-c2ccccc2)nc1N	23.4% [inhibitor] (active)
O=C(Nc1cccc(F)c1)c1coc(=O)c(Br)c1	45.3% [inhibitor] (active)

SMILES	binding response (% of control)
Clc1cccc(-c2nc(NCC3CCCO3)c3ccccc3n2)c1 (stereo not given)	99.5%
Cc1cc(C)n2nc(SCC(=O)NC(=O)NCc3ccco3)nc2n1	102%
Cc1c(NC(=S)NC(=O)CCc2ccccc2)c(=O)n(-c2ccccc2)n1C	103%
Nn1c(SCC(=O)Nc2nccs2)nncc1=O	102%
Cc1ccc(NC(=O)CN2CCCCC2)c2c1CC(C)(C)O2	103%
O=C(Nc1ccc(-n2ccnc2P(=O)(O)c2ccccc2)cc1)c1ccccc1Br	152% (active)
Cc1ccc(N2C(=O)C(Cc3ccccc3)NC2=S)cc1 (stereo not given)	99%
C=CCn1c(Cn2nnc3ccccc32)nnc1SCC(=O)N/N=C/c1cc(Br)cc(OC)c1O	-19.4% [inhibitor] (active)
CN(CCC1CCOCC1)Cc1cn[nH]c1-c1ccc(-c2ccccc2)cc1	93%
COc1ccc(C(=O)CSc2nc(C)cc(C)n2)cc1[N+](=O)[O-]	103%
COc1ccccc1NC(=O)CCCc1c[nH]c2ccccc12	312% (active)
Cc1ccccc1NC(=O)Cn1c(=O)n(CC2CCCO2)c(=O)c2ccccc21 (stereo not given)	106%
CN(CC(=O)NC1CCCCC1)S(=O)(=O)c1cccc2cccnc12	241% (active)
O=C(CCCCCn1c(=O)[nH]c2ccccc2c1=O)NCCc1c[nH]c2ccccc12	102%
Cc1cnc(C(=O)N2CCCC(C(=O)c3ccc(C(F)(F)F)cc3)C2)cn1 (stereo not given)	107%
Cc1c(CN2CCC(C)CC2)c(=O)n(-c2ccccc2)n1C	97%
Cc1cc(C)n2nc(C(=O)N(C)C(c3ccccc3)c3ccccc3)nc2n1	99%
Cn1c(CCN2CCCCCC2)nc2cc(NC(=O)Nc3ccccc3)ccc21	106%
O=C(CCn1ccc([N+](=O)[O-])n1)Nc1nccs1	97.4%
CN(C)S(=O)(=O)Oc1ccccc1C(=O)Nc1ccccc1Cl	223% (active)
C=CCN1C2CCCC1CC(NC(=S)Nc1cccc(OC)c1)C2 (stereo not given)	102%
Fc1ccc(COc2cccc(-c3n[nH]c(=S)o3)c2)cc1	103%
CC1=CC=CC2=N/C(=N\S(=O)(=O)c3ccc(F)cc3F)c3ccccc3CN12	101%

SMILES	binding response (% of control)
COc1cccc(C(=O)NNC(=O)c2ccccc2Br)c1	99%
c1ccc2c(NC3C4CC5CC(C4)CC3C5)nc(N3CCOCC3)nc2c1 (stereo not given)	100%
N/C(=N/O)c1cccn1Cc1ccccc1[N+](=O)[O-]	99.3%
CCOC(=O)c1nc(C)n(-c2ccc(Cl)cc2Cl)n1	102%
CC(=O)Nc1nc(N(C)C)nc(N(C)C)n1	-0.2% [inhibitor] (active)
CCCCOC(=O)Cn1c(=N)n(CCN(CC)CC)c2ccccc21	165% (active)
COc1cc(CCC(=O)OCC(=O)Nc2cccc(S(N)(=O)=O)c2)cc(OC)c1OC	91.7%
Cc1cc(C)nc(/N=C2\NC(=O)CC(C(=O)O)N2c2ccc(Cl)cc2Cl)n1 (stereo not given)	170% (active)
CCOC(=O)N1CCN(C(=O)COc2ccc(Cl)cc2C)CC1	102%
Cc1ccc(-c2cc(C(F)(F)F)n3ncc(C(=O)N4CCCCC4c4cccnc4)c3n2)cc1 (stereo not given)	100%
Cn1c(=NC(=O)C2CC2)sc2cc(F)cc(F)c21	95.6%
COCC(C)n1c(C)cc(C(=O)COc2ccc(C)nc2[N+](=O)[O-])c1C (stereo not given)	100%
Cc1cccc(NC(=S)N2CCCC(c3nc4ccccc4[nH]3)C2)c1 (stereo not given)	106%
CCN1CCN(Cc2c(O)ccc3c(=O)c(-c4ccc(OC)c(OC)c4)c(C(F)(F)F)oc23)CC1	97.2%
O=C1NC2(CCCCCC2)C(=O)N1CCS(=O)(=O)Oc1ccccc1	97.1%
Cc1ccc2[nH]c(=O)c(CN(CC3COCCO3)C(=O)Nc3ccccc3C)cc2c1 (stereo not given)	102%
COC(=O)CN1C(=O)N/C(=C/c2ccc(OC)c(C)c2OC)C1=O	103%
N#Cc1nc(COc2ccc(-c3ccccc3)cc2)oc1NCc1cccnc1	202% (active)
Clc1ccc(C2CC(c3cccs3)n3ncnc3N2)cc1Cl (stereo not given)	99.3%
CC(Nc1nc(N2CCOCC2)nc2ccccc12)c1ccccc1 (stereo not given)	103%
COc1ccc(OC)c(/C=N/NC(=O)CSc2nnc(C)n2-c2ccccc2)c1	105%
CC(C)CC(CC(C)C)=NNC(=O)c1ccc(CSc2nncn2C)cc1	99.5%
COc1ccc(C2CC(c3ccccc3)Nc3ncnn32)cc1 (stereo not given)	93.2%

SMILES	binding response (% of control)
O=C(CC1SC(=Nc2ccccc2F)N(CCN2CCOCC2)C1=O)Nc1ccc(F)cc1F (stereo not given)	87%
CCCn1c(NC(=O)C23CC4CC(CC(O)(C4)C2)C3)nc2ccccc21	104%
Cc1cc2c(c(=O)n1Cc1ccco1)C(c1ccccc1)C(C#N)=C(N)O2 (stereo not given)	101%
O=C(COc1ccc(-c2ccccc2)cc1)NN=C1CCCC1	108%
OCC1(CCc2ccccc2)CCN(Cc2ccc3nsnc3c2)CC1	96.7%
COc1cc(C2/C(=C(\O)c3ccc4c(c3)CC(C)O4)C(=O)C(=O)N2Cc2ccco2)ccc1O (stereo not given)	17.7% [inhibitor] (active)
COc1ccccc1NC(=O)C[n+]1ccccc1	99.2%
COc1cc2c(cc1OC)CN(C(=O)c1cc(=O)c3ccccc3o1)CC2	97.6%
O=C(O)CCn1c(SCc2cc(=O)n3ccccc3n2)nc2ccsc2c1=O	101%
COCCNc1nc2nonc2nc1N(C)Cc1ccc(C)cc1	101%
COCCN(CCOC)S(=O)(=O)c1ccc(/C(O)=C(\C#N)c2nc3ccccc3[nH]2)cc1	104%
Cn1c(Cn2nnc3ccccc32)nnc1SCC(=O)c1ccccc1F	103%
CC(OC(=O)c1ccc2ccccc2n1)C(=O)c1ccccc1 (stereo not given)	104%
CCOC(=O)C1Sc2[nH]c(=O)sc2C(c2ccc(Cl)cc2)C1C(=O)OCC (stereo not given)	-17.7% [inhibitor] (active)
O=C(Cc1c[nH]c2ccccc12)OCCOC(=O)Cc1c[nH]c2ccccc12	95%
OCCC1CN(Cc2ccccc2-c2ccco2)CCN1Cc1ccsc1 (stereo not given)	95.9%
CC1(C)CC(=O)C(CC(=O)N2CCC(Cc3ccccc3)CC2)C(=O)C1	106%
O=C(CCc1ccccc1)Nc1ccc(NC(=O)C2CCCCC2)nc1	105%
CC(C)(C)C(=O)CN1C2=NCCN2c2ccccc21	109%
CCCn1nnnc1NC(=O)COc1ccc(Cl)cc1C	17.1% [inhibitor] (active)
OCCC1CN(Cc2cccc(OC3CCCC3)c2)CCN1Cc1ccsc1 (stereo not given)	102%

Reference: PubChem BioAssay AID1439 (NMMLSC, 2008)
